The source of these data is PubChem BioAssay (NCATS).

Results filed as inconclusive are left out. Values without a mark were called inactive. The source made the active and inactive calls. Calls follow the shape of the dose curve; as a rule, active = well fitted inhibition curve with a large enough effect; inconclusive = small, poorly fitted or top-dose-only effect; inactive = no such curve, though single readings can be large or run the other way.
Potency is read from the fitted curve at half-maximal effect.

The nature of this assay: BET inhibitor-based combinations targeting novel dependencies in MECOM-rearranged (r) AML: SET-2 cell line (AID 2202231). Also: nearly all actives have a fitted effect of over 35% in size. The settings on record: SET-2 AML cells viability, CellTiter-Glo luminescence, 48 h; viability: hits give low values, series mostly up to about 46 µM. An excerpt: Ecotropic viral insertion site 1 (EVI1) is located on chromosome 3q26.2 as part of the MECOM (MDS and EVI1 complex) locus. Under normal hematopoiesis, EVI1 is a regulator of hematopoietic stem cell maintenance and self-renewal and EVI1 levels decrease as the cells differentiate. In approximately 5-10% of de novo acute myeloid leukemia (AML) EVI1 is aberrantly expressed, including Chromosomal inv(3)(q21;q26.2) or t(3;3)(q21;q26.2) alterations (MECOM-r) that account for about 50% of AML with EVI1 overexpression 31. AMLs with high levels of EVI1 have a poor prognosis and an overall survival time averaging between 10-14 months. EVI1 overexpression confers resistance in leukemia cells, highlighting the need to develop new targeted therapies for EVI1 overexpressing AMLs.
Here, we performed an unbiased chemical drug screening by evaluating the single agent activity of a collection of 2,480 oncology-focused, approved and investigational drugs (NCATS Mechanism Interrogation Plates, MIPE v5.0) against a panel of seven AML cell lines. These included four MECOM-r cell-lines (AML-191, AML-194, UCSD-AML1 and HNT-34) and three non-MECOM-r AMLs (MV4-11, OCI-AML3 and SET-2). Exploiting the mechanistic redundancy built in the library, we identified target-level sensitivities in MECOM-r AML cells and relative activity as compared to other AML subtypes.
A collection of 2480 mechanistically annotated dugs (MIPE v5.0) was used to screen four 3q26.2 rearranged AML cell lines and three non-3q26.2 rearranged AML cell lines. This library purposely exploits redundancy by including multiple inhibitors of key onco-targets, while simultaneously encompassing mechanistic diversity, targeting more than 800 distinct mechanisms of action. Briefly, cells were seeded in 5 uL of growth media using a Multidrop Combi dispenser into 1536 well white polystyrene tissue culture treated plates (Corning) at a density of 500cells/well. For each cell-line, for each of the 2480 drugs in MIPE v5.0 library, an 11-point dose curve was generated via a 1536 pin-tool. Plates were incubated for 48 hr at standard incubator conditions, covered by a stainless steel gasketed lid to prevent evaporation. Cell viability was determined by luminescence based, Cell Titer Glo assay (Promega). In detail, 3 uL of Cell Titer Glo were added to each well and plates were incubated at room temperature for 15 min with a stainless-steel lid in place. Luminescence readings were taken using a Viewlux (PerkinElmer) with a 2 s exposure time per plate. Compound dose-response curves were normalized to DMSO and empty well controls on each plate. Quantitative drug activity data from dose-response curves was determined utilizing area Under the Curve (AUC) and Z-transformed AUC (Z-AUC, a mean-centering transformation applied to each individual cell-line screened).
A general note: In ATP-based viability assays light output follows the ATP content of the culture.
For the compound `Cc1sc2c(c1C)C(c1ccc(Cl)cc1)=NC(CC(N)=O)c1nnc(C)n1-2` (stereo not given), the Potency was 0.263 µM (active).

Consider `C/C(=C\c1csc(C)n1)[C@@H]1C[C@@H]2O[C@]2(C)CCC[C@H](C)[C@H](O)[C@@H](C)C(=O)C(C)(C)[C@@H](O)CC(=O)O1`, for which the Potency is 0.0186 µM (active).

The viability is a read-out of living cells in per cent, often relative to untreated cells. Regarding `CCCN1CCO[C@@H]2c3cc(O)ccc3OC[C@H]21`, the viability is 92%.

On to `C#CC1(O)CCC2C3CCC4=CC(=O)CCC4(C)C3CCC21C` (stereo not given), for which the viability is 107%.

`Cc1ccccc1-n1c(Cn2ncc3c(N)ncnc32)nc2cccc(C)c2c1=O`: the viability was 112%.

`O=c1[nH]c2ccccc2n1CCCN1CCC(n2c(=O)[nH]c3cc(Cl)ccc32)CC1`: the viability is 95.9%.

Take `CCc1c(C(=O)C(N)=O)c2c(OCC(=O)O)cccc2n1Cc1ccccc1`: the viability is 113%.

With `Cc1cccc(C)c1NC(=O)CN1CCCC1=O`, the viability was 109%.

For the compound `CC(C)[C@]12O[C@H]1[C@@H]1O[C@@]13[C@@]1(C)CCC4=C(COC4=O)[C@@H]1C[C@@H]1O[C@@]13C2=O`, the Potency is 0.0833 µM (active).

Turning to `O=C(O)c1nn(Cc2ccc(Cl)cc2Cl)c2ccccc12`, the viability was 107%.

For `Cc1c(N)nc([C@H](CC(N)=O)NC[C@@H](N)C(N)=O)nc1C(=O)N[C@H](C(=O)N[C@@H](C)[C@H](O)[C@@H](C)C(=O)N[C@@H](C(=O)NCCc1nc(-c2nc(C(=O)NCCC[S+](C)C)cs2)cs1)[C@@H](C)O)C(O[C@H]1O[C@H](CO)[C@H](O)[C@@H](O)[C@H]1O[C@H]1O[C@H](CO)[C@@H](O)[C@H](OC(N)=O)[C@@H]1O)c1cnc[nH]1` (stereo not given in full), the viability is 100%.

On to `Cn1c(CCCCCCC(=O)NO)nc2cc(N(CCCl)CCCl)ccc21`, for which the Potency was 2.63 µM (active).

Take `CCCC[N+]1(C)[C@H]2CC(OC(=O)[C@H](CO)c3ccccc3)C[C@H]1[C@H]1O[C@H]12` (stereo not given in full): the viability was 109%.

With `O=c1cccc2n1CC1CNC[C@H]2C1`, the viability was 119%.

For `CCOP(=O)(OCC)C(C)NC(=O)N(CCCl)N=O` (stereo not given), the viability is 106%.

Take `COc1ccc(N(C(=O)Oc2c(C)cccc2C)c2ccnc(Nc3ccc(N4CCN(C)CC4)cc3)n2)c(OC)c1`: the viability was 117%.

For the compound `Fc1ccc(C(OCCN2CCN(CCCc3ccccc3)CC2)c2ccc(F)cc2)cc1`, the Potency is 23.5 µM (active).

As for `O=c1[nH]c2ccccc2n1C1CCN(Cc2ccc(-c3[nH]c4cc5ncnc5cc4nc3-c3ccccc3)cc2)CC1`, the viability is 104%.

For the compound `COC12C(COC(N)=O)C3=C(C(=O)C(C)=C(N)C3=O)N1CC1C2N1C` (stereo not given), the viability is 107%.

Regarding `CC1(C)C(=O)N(c2ccc(C#N)c(C(F)(F)F)c2)C(=S)N1Cc1ccc(-c2cn[nH]n2)cc1`, the Potency was 16.6 µM (active).

Regarding `C#C[C@]1(O)C=C[C@H]2[C@@H]3CCC4=CC(=O)CC[C@@H]4[C@H]3CC[C@@]21CC`, the viability is 95.4%.

`CSCC[C@@H](NC(=O)[C@@H](Cc1ccccc1)NC(=O)CNC(=O)CNC(=O)[C@@H](N)Cc1ccc(O)cc1)C(=O)O`: the viability is 119%.

As for `CC(=O)O[C@@]12CO[C@@H]1C[C@H](O)[C@@]1(C)C(=O)[C@H](O)C3=C(C)[C@@H](O)C[C@@](O)([C@@H](OC(=O)c4ccccc4)[C@H]21)C3(C)C`, the viability is 103%.

Regarding `N[C@@H](Cc1ccc(N(CCCl)CCCl)cc1)C(=O)O`, the Potency was 4.68 µM (active).

Take `COc1cc2c(cc1F)C(c1ccccc1Cl)=Nc1c(n[nH]c1C)N2`: the Potency was 13.2 µM (active).

In the case of `COc1ccc(C(=O)N2CCCC2=O)cc1`, the viability is 119%.

For the compound `C[C@@H]1C[C@@H]([C@H](O)CC2CC(=O)NC(=O)C2)C(=O)[C@@H](C)C1`, the Potency was 0.296 µM (active).

On to `CC[C@@]1(O)C(=O)OCc2c1cc1n(c2=O)Cc2cc3ccccc3nc2-1`, for which the Potency was 0.0132 µM (active).

Consider `CNCC(O)c1ccc(O)cc1` (stereo not given), for which the viability was 116%.

Take `O=P1(NCCCl)OCCCN1CCCl` (stereo not given): the viability is 115%.

For `CC1=C2C[C@H]3[C@@H](CC=C4C[C@@H](O)CC[C@@]43C)[C@@H]2CC[C@]12O[C@@H]1C[C@H](C)CN[C@H]1[C@H]2C`, the viability is 113%.

In the case of `C[C@]12CC[C@H](O)CC1=CC[C@@H]1[C@@H]2CC[C@]2(C)C(=O)CC[C@@H]12`, the viability was 109%.

For `CCCCCCC(C)(C)c1cc(O)c2c(c1)OC(C)(C)C1CC=C(CO)C[C@H]21` (stereo not given in full), the Potency is 23.5 µM (active).

On to `CC(NC(C)(C)C)C(=O)c1cccc(Cl)c1` (stereo not given), for which the viability was 111%.

Turning to `Cn1c(CCCC(=O)O)nc2cc(N(CCCl)CCCl)ccc21`, the viability is 78.5%.

For the compound `COC[C@@H](NC(C)=O)C(=O)NCc1ccccc1`, the viability was 112%.

On to `C/C1=C/C[C@@H](/C(C)=C/c2csc(C)n2)OC(=O)C[C@H](O)C(C)(C)C(=O)[C@H](C)[C@@H](O)[C@@H](C)CCC1`, for which the Potency was 0.0934 µM (active).

Turning to `COc1ccc(C(=O)c2c(C)n(CCN3CCOCC3)c3ccccc23)cc1`, the Potency is 8.33 µM (active).

For `CC(=O)Nc1ccc(OC[C@](C)(O)C(=O)Nc2ccc([N+](=O)[O-])c(C(F)(F)F)c2)cc1`, the viability is 114%.

Regarding `Cc1sc2c(c1C)C(c1ccc(Cl)cc1)=N[C@@H](CC(N)=O)c1nnc(C)n1-2`, the Potency was 0.372 µM (active).
